Most compounds without a hit are left out; they make up all but 3.3% or so of the library.
UbGFP stabilizer: Ubiquitin-GFP Assay; Ubiquitin-GFP reporter cells, proteasome inhibition, GFP fluorescence; response scale: untreated = 0%, 10 µM MG-132 = 100%; Potency, µM (highest dose often 45.9 µM), for the others: top-dose activation (GFP accumulation), actives largely listed as activators; 67,000 tested, under 10 active; active = well fitted activation curve with a large enough effect, not every such curve was filed as active; inconclusive = small, poorly fitted or top-dose-only effect, or another doubt; inactive = no such curve, though single readings can be large or run the other way; note: potency is the fitted concentration of half-maximal effect
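GFP accumulation read-out: laser plate cytometry counting ubiquitin(G76V)-GFP-expressing U2OS cells after 4 hr compound exposure at 37 °C. Titrations spanned 46 uM to 2.9 nM; 0% = basal, 100% = 10 uM MG-132; concentration-response curves fitted.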
GBA mod: Glucocerebrosidase | actives 1.1% (n = 48,000) | Lysosomal acid glucosylceramidase (Homo sapiens), P04062 | AID 360, 2006 | purified enzyme, resorufin glucoside fluorescence (screen aimed at inhibitors), 20 min | Potency, µM; in the data active = potency below about 15 µM; inconclusive = mostly about 16 µM to 33 µM;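 note: potency is the fitted concentration of half-maximal effect; the screen sought inhibitors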
Target sequence (P04062 whole entry, looked up): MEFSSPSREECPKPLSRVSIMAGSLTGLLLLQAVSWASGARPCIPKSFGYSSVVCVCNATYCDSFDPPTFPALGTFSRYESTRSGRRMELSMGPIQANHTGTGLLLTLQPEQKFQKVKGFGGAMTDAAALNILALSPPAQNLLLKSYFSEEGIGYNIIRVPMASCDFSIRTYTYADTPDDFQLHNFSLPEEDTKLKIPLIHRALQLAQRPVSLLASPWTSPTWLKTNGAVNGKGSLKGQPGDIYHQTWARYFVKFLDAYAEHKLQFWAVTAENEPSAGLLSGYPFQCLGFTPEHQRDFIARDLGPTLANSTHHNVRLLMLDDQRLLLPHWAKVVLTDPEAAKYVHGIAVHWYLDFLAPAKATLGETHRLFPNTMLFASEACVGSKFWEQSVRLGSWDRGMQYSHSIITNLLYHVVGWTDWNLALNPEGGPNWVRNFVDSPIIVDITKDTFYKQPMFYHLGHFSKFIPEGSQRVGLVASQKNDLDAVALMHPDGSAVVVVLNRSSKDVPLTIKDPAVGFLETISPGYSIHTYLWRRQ
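Normal human glucocerebrosidase (0.2 nM final) was assayed with resorufin β-D-glucopyranoside (30 uM final) in 50mM citric acid/KH2PO4, 10mM sodium taurocholate, 0.01% tween-20, pH 5.9. Compounds were titrated; fluorescence (Ex 548, Em 600) read after 20 min at RT.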
GFP derepression: qHTS Assay for Epigenetic Modulators. mouse C127i GFP locus derepression, cytometry, 30 h. Potency, µM (doses to about 46.1 µM), for inactives: at the top dose GFP derepression (activation). actives 0.09% (n = 68,000). AID 597, 2007; note: % of control where 0% means no effect
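Read-out is the number of GFP-positive cells, scored as fluorescent objects 20 to 120 um wide, reflecting derepression of a silenced CMV-GFP reporter in murine C127i cells after 30 h compound exposure at 37 C.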
HBB splicing: qHTS Assay for Modulators of Hemoglobin Beta Chain Splicing; HBB splicing reporter cell assay, activation; EGFP reporter with mutant IVS2-654 intron; response scale: normalised to 500 nM splice-correcting PNA; Potency, µM (highest dose often 46.1 µM), without a hit: at the top dose activation, actives largely listed as activators; actives 0.06% (n = 65,000); AID 925, 2007; note: potency is the fitted concentration of half-maximal effect; 0% is about no effect
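Compounds were applied for 2 days to HeLa EGFP-654 cells, 500/well in Optimem with 2% FCS. The reporter's EGFP is disrupted by mis-splicing of beta-globin intron IVS2-654. Readout: summed well GFP fluorescence from 488 nm laser scanning; reference was 500 nM antisense […] 654 PNA.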
PK Bst: Pyruvate Kinase; purified pyruvate kinase, luminescence ATP production; ribose 5-phosphate activator present at AC10; Potency, µM; actives 1.2% (n = 51,000); AID 361, 2006; in the data active = potency below about 11 µM; inconclusive = mostly about 12 µM to 25 µM;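 the screen sought inhibitors and activators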;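 note: potency is the fitted concentration of half-maximal effect; scaled between full activation by ribose 5 phosphate and full inhibition by luteolin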
FLuc inh: qHTS Assay for Inhibitors of Firefly Luciferase. Luciferin 4-monooxygenase (Photinus pyralis), P08659. purified firefly luciferase, luminescence, 8 min. Potency, µM (series often up to 57.1 µM), for the others: top-dose activity change, negative = inhibition, actives largely listed as inhibitors. actives 2.2% (n = 72,000). AID 411, 2009; note: potency is the fitted concentration of half-maximal effect; % is set by controls: 0 for no effect and ±100 for the full control effect; nearly all actives have a fitted effect of over 40% in size
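Firefly luciferase (PKLight detection mix) with 10 uM ATP in pH 7.2 imidazole buffer (KCl, MgCl2, Tween 20, BSA). Compounds tested across a concentration series (qHTS). Luminescence read after 8 min at ambient temperature.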
An asterisk follows results filed as active; i = inactive; ? = inconclusive; · = no result given; ! = not confirmed by another sample; [ ] = dose if it differs, or a comment. Unless noted, calls come from the whole dose curve; as a rule, active = well fitted curve in the direction sought with a large enough effect; inconclusive = small, poorly fitted or top-dose-only effect, or another doubt; inactive = no such curve, though single readings can be large; an effect the other way counts as inactive or inconclusive.

SMILES	UbGFP stabilizer	GBA mod	GFP derepression	HBB splicing	PK Bst	FLuc inh
CC(C)C(NC(=O)C1CCCCC1)C(=O)Nc1ccc2c(c1)OCCO2 (stereo not given)	2%	>77	0%	-4%	?	13µM*
Cc1ccc(O)c(N=Nc2ccccc2)n1	2%	·	0%	-2%	·	13µM*!
Cc1cc(C(=O)COC(=O)CCC(=O)c2ccc3c(c2)OCCO3)c(C)n1Cc1ccco1	1%	>77	-1%	2%	>57	-6%
CCOc1ccccc1N1CCN(S(=O)(=O)c2ccc(Cl)s2)CC1	-6%	>77	0%	3%	?	2%
O=C(Nc1nc2ccc(Cl)cc2s1)c1ccc(Br)o1	-9%[9.17 µM]	·	-5%	2%[0.0738 µM]	·	13µM*
O=C(O)c1ccc(CO)o1	·	·	·	0%	·	·
CC[C@@H](c1ccccc1)n1c(=O)n2n(c1=O)[C@H]1[C@H](O)[C@H]3O[C@H]3C(=O)[C@H]1CC2	·	·	·	1%[9.22 µM]	·	0%[11.4 µM]
Cn1c(=O)c(-c2ccc(F)cc2)nc2cnc(OCc3ccccc3)nc21	1%	·	8%[9.22 µM]	-2%	·	1%[11.4 µM]
CCOC(=O)Cn1nc(-c2ccc(Cl)cc2)cc1N	3%	>77	0%	·	5.8*	-6%
CN1CCN([C@@H]2Cc3ccccc3Sc3ccc(Cl)cc32)CC1	-3%	·	4%	-1%	·	0%
O=C(O)[C@@H](O)[C@@H](O)[C@@H](O)[C@@H](O)C(=O)O (tested in a mixture with another compound)	3%[20.5 µM]	·	5%[20.6 µM]	2%[20.6 µM]	·	0%[25.5 µM]
COc1ccc(-c2nnc3sc(CN4C(=O)c5ccccc5C4=O)nn23)cc1	4%	·	6%	3%[57.5 µM]	>57	0%
Cc1csc(SCc2nnc(-c3ccccc3Br)o2)n1	0%	>77	0%	0%[57.5 µM]	·	20µM*
c1cncc(-c2nc(-c3ccc4c(c3)OCO4)cs2)c1	5%	>77	2%	0%[57.5 µM]	?	13µM*
CC(C)Oc1ccc(NC(=O)Oc2ccccc2)cc1	-9%[9.17 µM]	·	0%	0%[0.0738 µM]	·	13µM*
Cc1cccc(Nc2nc(N)nc(CN3CCC(C)CC3)n2)c1C	-1%	12*	5%	-2%	>57	2%
COC(=O)N1CCC2(CC1)CN(c1cccc(-c3ccccc3)c1)C2	-3%	·	0%[9.22 µM]	1%	·	-10%[11.4 µM]
CC1(O)C(=O)C=C2C=C3CCCN3C=C2C1=O (stereo not given)	·	·	·	2%[9.22 µM]	·	·
Cc1nc(NC2CCCCC2)c2nc(-c3ccccc3)n(CCCN3CCOCC3)c2n1	7%	·	·	-2%	·	·
CCc1nnc(NC(=O)c2ccc(OC)cc2OC)s1	0%	·	10%	0%	·	7.9µM*
COc1ccc(NC(=O)Nc2ccc(C(=O)N3CCOCC3)cc2)cc1	3%	>77	2%	-1%	>57	-1%
N=C1Sc2ccccc2C2=NCCCN12	3%	·	0%	2%	·	3.2µM*
Cc1ccccc1NC(=O)CSc1nc2c(c(-c3ccco3)c1C#N)CCCC2	-2%	>77	-1%	2%[57.5 µM]	>57	1%
COc1cccc(-c2nn(C)c3sc(C(=O)N4CCN(c5ccccn5)CC4)cc23)c1	24%	>77	6%	-2%	7.3*	-1%
C=C1CC[C@H](O)C/C1=C/C=C1\CCC[C@]2(C)[C@H]1CC[C@H]2[C@@H](C)CCCC(C)C	4%[20.5 µM]	·	0%[20.6 µM]	2%[20.6 µM]	·	4%[25.5 µM]
SMILES	UbGFP stabilizer	GBA mod	GFP derepression	HBB splicing	PK Bst	FLuc inh
Cc1cc(=O)[nH]c(SCCOc2ccc3c(c2)CCC3)n1	6%	>77	-1%	0%	>57	0%
CN(C)/C=N/c1nc2ccc3c(c2s1)CCCC3	1%	>77	1%	0%[57.5 µM]	i	10µM*
CCN(CC)CC#CCOC(=O)[C@@](O)(c1ccccc1)C1CCCCC1	4%[20.5 µM]	·	-2%[20.6 µM]	1%[20.6 µM]	·	9%[25.5 µM]
O=C(CCc1nc2ccccc2[nH]1)N1CCN(C(=O)c2ccco2)CC1	-6%	·	-9%	1%	·	3%
CN1CCN(c2ncc3nc(-c4ccc(Cl)cc4)c(=O)n(Cc4cccs4)c3n2)CC1	0%	·	2%[9.22 µM]	1%	·	0%[11.4 µM]
CCCNC(=O)OC[C@H]1O[C@@H](CCO/N=C\[C@@H](NS(=O)(=O)c2ccc(C)cc2)[C@H](C)/C=C\CC(=O)OC)C=C[C@@H]1Oc1ccc(OC)cc1	·	·	·	1%[9.22 µM]	·	1%[11.4 µM]
Cc1cc(=O)[nH]c(SCCOc2ccc(OC(C)C)cc2)n1	0%	>77	-3%	0%	·	16µM*
COc1ccc(Oc2ncc3nc(-c4ccc(F)cc4)c(=O)n(Cc4cccs4)c3n2)cc1	-5%	·	8%[9.22 µM]	3%	·	-1%[11.4 µM]
CCN(CC)c1ccc(NC(=O)c2ccc(Br)o2)cc1	-15%[9.17 µM]	·	0%	0%[0.0738 µM]	·	10µM*
c1ccc(Nc2nc(-c3cccs3)cs2)nc1	-1%	>77	0%	0%[57.5 µM]	3.6*	5µM*
COc1ccccc1Nc1nc(N)nc(-c2cc3ccccc3o2)n1	-14%	>77	3%	-1%	·	-23%
COC(=O)C/C=C\[C@@H](C)[C@@H](/C=N\OC[C@@H](O)COCc1ccco1)NS(=O)(=O)c1ccc(C)cc1	·	·	·	1%[9.22 µM]	·	1%[11.4 µM]
O=C(Nc1cccc(-c2cn3ccsc3n2)c1)c1ccccc1	0%	>77	-2%	3%[57.5 µM]	i	25µM*
Cc1cc(N2CCN(C)CC2)nc2ccc(NC(=O)c3ccc(Br)o3)cc12	12%	2.2*	0%	-1%	·	-11%
COC(=O)c1cc(-c2cccc(OC)c2)on1	1%	>77	2%	2%	·	-23%
On1onc2c3cc(-c4ccccc4)nc3ccc21	19%	15*	9%	4%	i	-6%
CCOC(=O)CSc1nnc(-c2ccccc2NC(=O)c2ccccc2)o1	0%	8.3*	-3%	·	>57	3%
COc1ccccc1C(=O)Nc1ccc(N2CCN(S(C)(=O)=O)CC2)cc1	-3%	>77	4%	·	·	-23%
COc1ccc2[nH]c3nc(SCc4nnc(-c5ccccc5)o4)nnc3c2c1	1%	i	1%	-4%	>57	-40%
CCCCN(C)C(=O)CCC(=O)Nc1ccc2nc(N3CCOCC3)cc(C)c2c1	-7%	0.71*	3%	-1%	>11	-26%
CCC1CCc2c(sc(NC(=O)c3ccoc3C)c2C(N)=O)C1 (stereo not given)	-7%	>77	-3%	-2%	·	13µM*
CC(=O)c1n[nH]nc1NC(=O)c1ccccc1	-9%	>77	4%	1%	>57	0%
O=C(Nc1ccccc1)N1CCCC(c2nc(-c3cccs3)no2)C1 (stereo not given)	1%	0.71*	-1%	-3%	>57	-4%
Cc1cc(N2CCOCC2)nc2ccc(Cc3ccc4nc(N5CCOCC5)cc(C)c4c3)cc12	6%[9.17 µM]	·	-2%[9.22 µM]	1%[9.22 µM]	·	0%[11.4 µM]

Compound activity: PubChem BioAssay, National Center for Advancing Translational Sciences (NCATS)
